8 compounds from ChEMBL document CHEMBL1961873, “Compounds: GSK PKIS; Assays: Nanosyn kinase panel” (2012) can be followed below.

Structures are written as SMILES.

The target in assay [1] is T1, Serine/threonine-protein kinase D2 (Homo sapiens) (UniProt Q9BZL6).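 Further: mean value of PRKD2 inhibition, from the GSK PKIS screening panel.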
T1 sequence (whole entry): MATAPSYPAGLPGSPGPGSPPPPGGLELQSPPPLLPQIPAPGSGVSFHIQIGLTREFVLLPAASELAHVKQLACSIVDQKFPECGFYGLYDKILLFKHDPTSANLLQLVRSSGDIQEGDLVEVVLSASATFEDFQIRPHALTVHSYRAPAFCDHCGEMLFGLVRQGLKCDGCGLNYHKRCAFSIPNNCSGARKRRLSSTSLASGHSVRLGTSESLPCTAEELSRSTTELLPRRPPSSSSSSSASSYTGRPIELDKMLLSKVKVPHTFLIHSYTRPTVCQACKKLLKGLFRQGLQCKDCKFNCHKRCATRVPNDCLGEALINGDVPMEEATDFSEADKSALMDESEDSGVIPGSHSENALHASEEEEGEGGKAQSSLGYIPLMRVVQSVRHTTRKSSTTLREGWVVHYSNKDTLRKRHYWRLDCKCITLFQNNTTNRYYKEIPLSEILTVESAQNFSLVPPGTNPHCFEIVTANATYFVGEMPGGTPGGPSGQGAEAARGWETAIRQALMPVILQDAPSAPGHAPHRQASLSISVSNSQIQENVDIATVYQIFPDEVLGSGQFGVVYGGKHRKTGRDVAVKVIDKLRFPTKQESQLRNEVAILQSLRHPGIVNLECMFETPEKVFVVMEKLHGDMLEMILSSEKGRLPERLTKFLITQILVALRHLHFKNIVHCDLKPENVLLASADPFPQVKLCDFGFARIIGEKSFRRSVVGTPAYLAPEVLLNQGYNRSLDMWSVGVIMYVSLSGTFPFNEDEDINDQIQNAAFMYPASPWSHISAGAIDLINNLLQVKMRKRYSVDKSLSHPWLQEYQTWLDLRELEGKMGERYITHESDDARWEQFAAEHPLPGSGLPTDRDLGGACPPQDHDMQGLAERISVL
The conditions noted are these: at 1 µM.

The target of assay [2] is T2, Serine/threonine-protein kinase D3 (Homo sapiens) (UniProt O94806).
T2 sequence (whole entry): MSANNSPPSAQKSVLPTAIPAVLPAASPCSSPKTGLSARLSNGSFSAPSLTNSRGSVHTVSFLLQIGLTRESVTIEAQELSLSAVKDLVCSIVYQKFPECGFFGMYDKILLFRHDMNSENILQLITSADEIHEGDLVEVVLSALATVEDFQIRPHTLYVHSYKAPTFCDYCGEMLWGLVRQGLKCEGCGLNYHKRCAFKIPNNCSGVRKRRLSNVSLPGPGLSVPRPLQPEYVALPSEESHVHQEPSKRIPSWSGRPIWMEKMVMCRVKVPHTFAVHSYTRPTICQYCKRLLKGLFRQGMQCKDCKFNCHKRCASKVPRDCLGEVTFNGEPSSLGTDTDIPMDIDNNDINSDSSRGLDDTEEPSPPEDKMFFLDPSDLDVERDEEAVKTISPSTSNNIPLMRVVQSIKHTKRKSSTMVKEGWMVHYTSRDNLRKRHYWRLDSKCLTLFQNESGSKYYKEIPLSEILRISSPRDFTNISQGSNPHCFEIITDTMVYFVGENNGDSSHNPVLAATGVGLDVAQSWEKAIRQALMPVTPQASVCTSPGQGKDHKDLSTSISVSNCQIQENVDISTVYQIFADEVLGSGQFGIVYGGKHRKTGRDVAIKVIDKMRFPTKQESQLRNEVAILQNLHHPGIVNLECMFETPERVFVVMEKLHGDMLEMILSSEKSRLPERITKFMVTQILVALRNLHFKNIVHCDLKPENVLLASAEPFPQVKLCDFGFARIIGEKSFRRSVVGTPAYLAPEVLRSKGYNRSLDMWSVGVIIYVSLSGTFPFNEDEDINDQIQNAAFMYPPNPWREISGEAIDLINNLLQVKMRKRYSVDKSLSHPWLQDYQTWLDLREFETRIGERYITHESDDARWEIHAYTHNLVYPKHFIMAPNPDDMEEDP
The following applies: at 0.1 µM.

Assay [3] addresses T2, Serine/threonine-protein kinase D3 (Homo sapiens). The following applies: at 1 µM.
In assay [4] the target is T3, cGMP-dependent protein kinase 1 (Homo sapiens) (UniProt Q13976).
T3 sequence (whole entry): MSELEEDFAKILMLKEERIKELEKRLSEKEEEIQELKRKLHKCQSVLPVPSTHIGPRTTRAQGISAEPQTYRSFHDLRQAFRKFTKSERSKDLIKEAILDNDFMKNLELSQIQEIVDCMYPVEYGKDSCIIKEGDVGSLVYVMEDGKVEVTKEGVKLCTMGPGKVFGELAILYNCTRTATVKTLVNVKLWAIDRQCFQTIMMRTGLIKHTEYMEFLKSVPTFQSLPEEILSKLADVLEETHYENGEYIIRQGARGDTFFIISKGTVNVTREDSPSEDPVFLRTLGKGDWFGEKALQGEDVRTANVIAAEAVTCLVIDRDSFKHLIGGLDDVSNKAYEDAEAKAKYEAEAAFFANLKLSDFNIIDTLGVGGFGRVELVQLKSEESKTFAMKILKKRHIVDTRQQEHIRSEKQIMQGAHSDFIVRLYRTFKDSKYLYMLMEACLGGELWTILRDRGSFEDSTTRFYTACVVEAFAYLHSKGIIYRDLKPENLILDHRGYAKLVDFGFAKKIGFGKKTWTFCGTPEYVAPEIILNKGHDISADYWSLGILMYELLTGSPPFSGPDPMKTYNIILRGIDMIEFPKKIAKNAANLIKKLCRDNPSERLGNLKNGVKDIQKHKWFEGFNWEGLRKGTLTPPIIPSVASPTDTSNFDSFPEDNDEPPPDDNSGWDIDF
The conditions noted are these: at 0.1 µM.

For assay [5], the target named is T3, cGMP-dependent protein kinase 1 (Homo sapiens). The following applies: at 1 µM.
Assay [6] deals with T4, cGMP-dependent protein kinase 2 (Homo sapiens) (UniProt Q13237).
T4 sequence (whole entry): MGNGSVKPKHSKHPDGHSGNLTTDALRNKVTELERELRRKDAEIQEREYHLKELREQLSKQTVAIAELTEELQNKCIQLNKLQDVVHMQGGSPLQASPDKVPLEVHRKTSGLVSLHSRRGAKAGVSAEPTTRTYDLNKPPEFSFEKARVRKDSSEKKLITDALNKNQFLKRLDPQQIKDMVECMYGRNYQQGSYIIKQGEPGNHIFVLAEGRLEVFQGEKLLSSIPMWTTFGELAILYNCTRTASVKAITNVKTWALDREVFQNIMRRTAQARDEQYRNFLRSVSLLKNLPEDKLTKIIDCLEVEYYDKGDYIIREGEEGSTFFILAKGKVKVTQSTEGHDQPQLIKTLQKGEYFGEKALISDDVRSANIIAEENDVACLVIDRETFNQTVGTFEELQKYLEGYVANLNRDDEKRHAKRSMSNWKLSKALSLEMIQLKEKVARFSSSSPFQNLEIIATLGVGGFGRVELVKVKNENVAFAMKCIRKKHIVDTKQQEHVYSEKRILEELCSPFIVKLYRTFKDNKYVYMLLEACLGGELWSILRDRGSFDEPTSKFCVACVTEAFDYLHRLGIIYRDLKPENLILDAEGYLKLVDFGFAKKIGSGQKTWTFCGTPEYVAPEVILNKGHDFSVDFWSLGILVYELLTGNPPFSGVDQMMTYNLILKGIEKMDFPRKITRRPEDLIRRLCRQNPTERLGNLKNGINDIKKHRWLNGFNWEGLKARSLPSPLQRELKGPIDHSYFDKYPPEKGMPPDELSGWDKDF
The conditions noted are these: at 0.1 µM.

The target of assay [7] is T4, cGMP-dependent protein kinase 2 (Homo sapiens). The following applies: at 1 µM.
Assay [8] addresses T5, cAMP-dependent protein kinase catalytic subunit PRKX (Homo sapiens) (UniProt P51817).
T5 sequence (whole entry): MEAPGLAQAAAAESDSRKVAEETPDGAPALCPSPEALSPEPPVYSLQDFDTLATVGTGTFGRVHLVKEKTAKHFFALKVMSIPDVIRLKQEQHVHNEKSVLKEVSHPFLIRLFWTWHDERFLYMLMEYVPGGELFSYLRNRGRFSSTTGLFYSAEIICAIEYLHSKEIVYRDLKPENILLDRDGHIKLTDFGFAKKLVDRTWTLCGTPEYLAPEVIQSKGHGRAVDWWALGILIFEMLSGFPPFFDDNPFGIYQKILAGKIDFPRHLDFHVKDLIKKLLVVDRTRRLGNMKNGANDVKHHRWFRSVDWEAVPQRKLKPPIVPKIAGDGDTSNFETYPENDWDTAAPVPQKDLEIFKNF
The following applies: at 0.1 µM.

The target of assay [9] is T5, cAMP-dependent protein kinase catalytic subunit PRKX (Homo sapiens). The following applies: at 1 µM.
The target of assay [10] is Rho-associated protein kinase 1 (Homo sapiens) (UniProt Q13464). The following applies: at 0.1 µM.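 Further: values are mean percent inhibition of ROCK1.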
Chain of Rho-associated protein kinase 1 (Homo sapiens) (Q13464 2-1354 limits assumed): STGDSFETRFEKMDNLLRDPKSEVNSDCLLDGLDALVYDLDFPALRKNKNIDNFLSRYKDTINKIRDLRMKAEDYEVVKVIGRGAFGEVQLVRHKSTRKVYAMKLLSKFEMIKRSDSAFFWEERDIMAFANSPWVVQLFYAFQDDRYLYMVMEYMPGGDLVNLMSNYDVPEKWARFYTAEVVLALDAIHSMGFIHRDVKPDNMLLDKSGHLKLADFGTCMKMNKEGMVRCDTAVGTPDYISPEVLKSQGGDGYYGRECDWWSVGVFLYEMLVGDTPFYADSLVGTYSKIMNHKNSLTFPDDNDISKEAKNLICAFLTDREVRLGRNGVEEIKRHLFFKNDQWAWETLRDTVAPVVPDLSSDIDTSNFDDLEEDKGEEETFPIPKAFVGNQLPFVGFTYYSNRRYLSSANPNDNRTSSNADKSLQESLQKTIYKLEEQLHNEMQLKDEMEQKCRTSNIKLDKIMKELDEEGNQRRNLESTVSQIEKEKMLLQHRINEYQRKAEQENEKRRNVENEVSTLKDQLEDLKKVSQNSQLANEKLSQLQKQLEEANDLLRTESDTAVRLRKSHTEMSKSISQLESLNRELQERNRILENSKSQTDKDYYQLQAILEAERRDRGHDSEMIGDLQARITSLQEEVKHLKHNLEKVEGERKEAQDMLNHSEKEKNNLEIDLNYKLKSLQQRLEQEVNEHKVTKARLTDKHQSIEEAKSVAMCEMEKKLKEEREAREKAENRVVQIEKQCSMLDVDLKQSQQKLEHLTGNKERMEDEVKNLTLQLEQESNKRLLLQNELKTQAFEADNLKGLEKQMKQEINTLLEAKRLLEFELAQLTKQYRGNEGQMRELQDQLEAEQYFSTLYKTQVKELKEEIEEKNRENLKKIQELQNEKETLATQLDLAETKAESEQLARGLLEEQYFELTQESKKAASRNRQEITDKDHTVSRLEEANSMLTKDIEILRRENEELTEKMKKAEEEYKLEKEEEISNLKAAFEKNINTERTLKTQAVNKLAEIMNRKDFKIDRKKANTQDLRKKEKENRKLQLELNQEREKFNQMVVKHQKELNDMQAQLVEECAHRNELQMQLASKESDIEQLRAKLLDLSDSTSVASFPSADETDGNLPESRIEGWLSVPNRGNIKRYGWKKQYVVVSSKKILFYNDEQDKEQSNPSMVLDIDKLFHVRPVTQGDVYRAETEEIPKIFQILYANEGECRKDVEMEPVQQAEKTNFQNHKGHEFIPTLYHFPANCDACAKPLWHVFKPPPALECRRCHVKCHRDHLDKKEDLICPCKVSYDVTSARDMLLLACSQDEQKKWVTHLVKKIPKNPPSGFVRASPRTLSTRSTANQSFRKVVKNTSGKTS

A word on the inhibition: it is the relative decrease from the control value, in per cent. In the case of `c1ccc(Nc2ncc(-c3ccccc3)o2)cc1`, the inhibition in [1] amounted to 8.41%; in assay [2], 4.57%; in assay [3], 8.93%; in [4], 5.37%; in assay [5] it was 6.06%; in assay [6] it was 3.62%. Further, the inhibition in assay [7] came to 5.4%; in assay [8], 2.38%; in assay [9], 3.33%; in assay [10], 1.88%.

`COc1cc2ncn(-c3cc(OCc4ccccc4S(C)(=O)=O)c(C#N)s3)c2cc1OC`: the inhibition was found to be 4.79% in assay [1]; 4.75% in assay [2]; 5.43% in assay [3]; 4.3% in assay [4]; 5.27% in assay [5]; 3.46% in assay [6]. The inhibition in [7] is 5.2%; in [8], 1.34%; in [9] it was 2.89%; in assay [10], 3.62%.

Take `ON=C1CCc2cc(-c3nc(C4CCNCC4)[nH]c3-c3ccncc3)ccc21`: the inhibition in assay [1] was 9.97%; in [2] it was 1.39%; in assay [3] it was 8.68%; in assay [4], -0.33%; in [5] it was 1.76%; in [6] it was 0.54%. For the same compound, the inhibition in assay [7] was 2.55%; in [8], -0.73%; in assay [9], -2.69%; in assay [10], 0.17%.

Turning to `COc1cc2ncnc(Nc3ccc4c(cnn4Cc4ccccc4)c3)c2cc1OC`, the inhibition came to 3% in assay [1]; 2.69% in [2]; 4.17% in assay [3]; 1.58% in assay [4]; 1.78% in assay [5]; 1.02% in assay [6]. Further, the inhibition worked out at 0.7% in assay [7], 1.5% in assay [8], 1.55% in assay [9] and 2.33% in assay [10].

As to `CCn1c(-c2nonc2N)nc2c(C#CC(C)(C)O)nc(OCCNC)cc21`, the inhibition in assay [1] amounted to 7.32%; in assay [2], 4.82%; in assay [3], 9.81%; in assay [4], 9.59%; in [5], 44.8%; in assay [6], 39.3%. The inhibition in assay [7] came out at 70.9%; in assay [8], 21.5%; in assay [9] it was 65.9%; in assay [10], 3.08%.

For `CC(C)c1ccc(Nc2nccc(-c3cnn4ncccc34)n2)cc1`, the inhibition in assay [1] was 15.6%; in assay [2], 2.22%; in assay [3], 15.6%; in assay [4], 0.59%; in [5], 4.3%; in [6], 1.01%. The inhibition in assay [7] was found to be 3.05%; in [8], 0.91%; in assay [9], 1.43%; in [10], 0.36%.

Turning to `NS(=O)(=O)c1ccc(NC=C2C(=O)Nc3ccc4ncsc4c32)cc1`, the inhibition in [1] is 79%; in assay [2], 19.4%; in assay [3], 76.3%; in assay [4], 6.31%; in [5] it was 28.6%; in assay [6], 18.4%. Also, the inhibition in assay [7] worked out at 61.7%; in assay [8], 2.2%; in assay [9], 12.2%; in assay [10] it was 15.5%.

`O=C1Nc2ccc(-c3cccnc3)cc2C1=Cc1cc(Br)c(O)c(Br)c1`: the inhibition worked out at 4.38% in assay [1]; 4.62% in [2]; 5.23% in [3]; 4.28% in assay [4]; 11% in [5]; 2.46% in [6]. Besides, the inhibition in assay [7] is 4.63%; in assay [8], 1.55%; in assay [9], -0.22%; in [10] it was 1.68%.
